An excerpt weighted towards active compounds, which were near 4.2% of everything screened.
tim23-1 inh: inhibits growth of tim23-1 mutant yeast | S. cerevisiae tim23-1 growth, BacTiter-Glo luminescence, 24 h | inhibition, % at 20 µM | actives 1.3% (n = 330,000) | AID 463212;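 active = growth inhibition of the mutant yeast at or above 50%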;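 note: temperature-sensitive mutant grown at 25 °C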
tim10-1 inh: inhibits growth of tim10-1 mutant yeast; S. cerevisiae tim10-1 ts strain growth, BacTiter-Glo, 24 h; inhibition, % at 20 µM; AID 463190; actives 2.2% (n = 330,000);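 active = inhibition of at least 40%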;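 note: mutant grown at 25 °C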
TIM10 inh: growth inhibitors of TIM10 yeast strain | S. cerevisiae TIM10 strain growth, BacTiter-Glo luminescence, 24 h | inhibition, % at 10 µM | actives 1.4% (n = 330,000) | AID 463195;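 active = inhibition of 40% or more at the single tested concentration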;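 note: wild-type TIM10 isogenic control strain grown at permissive 25 °C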
NALP1 yeast inh: blocks the NALP1 inflammasome reconstituted in yeast; inhibition, % at 10 µM; S. cerevisiae NALP1/ASC/caspase-1 growth, X-gal OD620, 72 h; actives 0.61% (n = 280,000); in the data active = inhibition mostly above about 24%, no sharp cut-off; inactive = mostly below about 32%
NLRP3 yeast inh: inhibitors of NALP3 inflammasome in yeast. Yeast reconstituted NLRP3/ASC/caspase-1, beta-gal luminescence, 24 h. inhibition, % at 10 µM. actives 0.39% (n = 330,000);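 active = inhibition of 50% or more; inactive = inhibition below 50%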
V-ATPase pH: alters yeast V-ATPase proton transport; response, % at 10 µM; S. cerevisiae, pHLuorin cytosolic pH fluorescence; actives 0.37% (n = 350,000); AID 504577; in the data active = response mostly above about 7.3%, no sharp cut-off; inactive = mostly below about 5.4%; note: actives read high
tim10-1 confirm: tim10-1 yeast growth inhibition, confirmed; AID 463213; inhibition, % at 20 µM; shares compounds with tim10-1 inh; S. cerevisiae tim10-1 ts strain growth, BacTiter-Glo, 24 h; actives 56% (n = 7,400);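 active = inhibition of yeast growth at or above a set limit in either of two repeat tests at 20 µM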;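 note: tim10-1 mutant grown at permissive 25 °C to find synthetic lethal compounds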
tim10 confirm: confirmation of TIM10 yeast growth inhibitors; shares compounds with TIM10 inh; S. cerevisiae tim10 strain growth, BacTiter-Glo luminescence, 24 h; inhibition, % at 10 µM; actives 63% (n = 4,600);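 active = inhibition of yeast growth at or above a set limit in either of two replicates at 10 µM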; note: this counterscreen used the strain with wild-type TIM10
tim23-1 conf: tim23-1 yeast growth inhibition, confirmed; shares compounds with tim23-1 inh; S. cerevisiae tim23-1 growth, BacTiter-Glo luminescence, 24 h; inhibition, % at 20 µM; actives 83% (n = 4,400);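 active = inhibition above about 39% in either of two replicate wells at 20 µM, limit read from the data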;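 note: temperature-sensitive tim23-1 mutant grown at 25 °C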
Large screens that a line does not name were inactive (follow-up assays come after a bar, where shown).

Cc1c(C(=O)N2CCN(Cc3ccc4c(c3)OCO4)CC2)sc2ncnc(N3CCN(c4ccccc4F)CC3)c12	tim10-1 inh 41.4 | tim10-1 confirm inactive
COc1ccc(S(=O)(=O)N2CCN(Cc3cccnc3)CC2)cc1	none
CC(=O)c1sc(-c2ccc(Cl)cc2)cc1N	tim23-1 inh 59.5, tim10-1 inh 50.2 | tim10-1 confirm inactive | tim23-1 conf 44.8
O=C(Cn1ccc(NC(=O)OCc2ccccc2)nc1=O)NCc1nc2ccccc2[nH]1	none (no result: NALP1 yeast inh)
CCN(CC)c1nc(OCCNC(=O)Nc2ccccc2)nc(N(CC)CC)n1	tim23-1 inh 62, tim10-1 inh 42 | tim10-1 confirm 35 | tim23-1 conf 50
CNC(=O)c1c(NC(=O)c2ccco2)sc2c1CCCC2	tim23-1 inh 57.8, tim10-1 inh 58.4 | tim10-1 confirm 38.5 | tim23-1 conf 48.5
COc1ccc(C(=O)c2c(C(F)(F)F)oc3c2C(=O)c2ccccc2C3=O)cc1	tim23-1 inh 78.5, tim10-1 inh 55.3, TIM10 inh 50.6 | tim10-1 confirm 52.2 | tim10 confirm 75.9 | tim23-1 conf 73.2
Cn1c(N)c(C(=O)COC(=O)C2CCCC2)c(=O)n(C)c1=O	none
COc1ccc(OCC(=O)N2CCC3(CC2)CC(=O)c2ccccc2O3)cc1	none (no result: NALP1 yeast inh)
Cc1c(C(=O)N2CCN(c3ccccn3)CC2)sc2ncnc(N3CCN(c4ccccc4)CC3)c12	none (no result: NALP1 yeast inh)
N#CC(C(=O)Nc1ccc(Cl)c(Cl)c1)=C1Nc2ccccc2N1	tim10-1 inh 45 | tim10-1 confirm inactive
O=C(NCc1nc2ccccc2[nH]1)c1ccc(Cl)c(S(=O)(=O)N2CCCC2)c1	none (no result: NALP1 yeast inh)
O=C(Nc1nc(-c2cccs2)c(C(=O)C(F)(F)F)s1)c1ccccc1	tim23-1 inh 69.1, tim10-1 inh 61.4 | tim10-1 confirm 50.3 | tim23-1 conf 70.3
CN(N)c1nc(-c2ccccc2)cc(-c2ccccc2)n1	tim23-1 inh 56.2, tim10-1 inh 44.3, TIM10 inh 49.5 | tim10-1 confirm 39.3 | tim10 confirm 43.2 | tim23-1 conf 54.3
CN(C)c1nc(OCCNC(=O)COc2ccc(Cl)cc2Cl)nc(N(C)C)n1	tim10-1 inh 44 | tim10-1 confirm inactive
O=c1n(Cc2ccc(Cl)cc2)c2sc3c(c2c2ncnn12)CCCC3	tim23-1 inh 68.3, tim10-1 inh 43.6 | tim10-1 confirm inactive | tim23-1 conf 58.2
CC(C)(C)c1ccc(S(=O)(=O)Nc2noc3ccccc23)cc1	none
COc1ccc(/C=C/C(=O)C23CC4CC(CC(C4)C2)C3)cc1CN1CCOCC1	tim10-1 inh 46.1, TIM10 inh 46.5 | tim10-1 confirm 37.5 | tim10 confirm 35.7
COc1cc(OC)cc(-c2sc3ccc(OC)cc3c2C#CC2(N)CCCCC2)c1	tim10-1 inh 43.6, TIM10 inh 44.7 (no result: NALP1 yeast inh) | tim10-1 confirm inactive | tim10 confirm inactive
Cn1cccc1CNCC(O)c1ccccc1 (centres undefined)	none
CC(=O)Nc1ccc(S(=O)(=O)Nc2cccc(-c3nc4ccccc4o3)c2)cc1	none
CCSc1nnc2ccc(-c3cccs3)nn12	none
COC(=O)c1cc(C)[nH]c2c(C)cc3nc4ccccc4c3c12	tim23-1 inh 59, tim10-1 inh 50 | tim10-1 confirm 42 | tim23-1 conf inactive
CC(NC(=O)C1CC(=O)N(c2ccc3c(c2)OCCO3)C1)c1ccccc1 (centres undefined)	none (no result: tim23-1 inh, tim10-1 inh, TIM10 inh, NALP1 yeast inh, NLRP3 yeast inh)
Nc1nn2cc(-c3ccc(Br)cc3)nc2c2ccccc12	tim23-1 inh 77.2, tim10-1 inh 40.8, TIM10 inh 59.5 (no result: NALP1 yeast inh) | tim10-1 confirm 65.1 | tim10 confirm 65.0 | tim23-1 conf 82.5
COc1ccc(-c2cn3c(C)c(C(=O)N4CCN(c5ccccc5F)CC4)sc3n2)cc1	tim23-1 inh 56, tim10-1 inh 56 | tim10-1 confirm 55 | tim23-1 conf 67
COc1cc2cc(CCCOC(=O)CCCC(=O)O)oc(=O)c2cc1OC	none (no result: NALP1 yeast inh)
O=C(COC(=O)CCc1ccc(S(=O)(=O)N2CCOCC2)cc1)NCc1ccccc1	none
Cc1cccc(OCC(=O)O/N=C(\N)Cc2ccc([N+](=O)[O-])cc2)c1	none
O=C1C2C3C=CC(C4CC34)C2C(=O)N1/N=C/c1ccc([N+](=O)[O-])o1 (centres undefined)	tim23-1 inh 75.8, tim10-1 inh 67.1, TIM10 inh 45.1 | tim10-1 confirm 54.9 | tim10 confirm 46.5 | tim23-1 conf 74.0
O=C(c1cc(-c2ccccc2)n[nH]1)N1CCc2c([nH]c3ccccc23)C1c1ccccn1 (centres undefined)	none
C[n+]1c2n(c3ccccc31)N=C(c1ccc(Br)cc1)CS2	tim10-1 inh 43.7, TIM10 inh 42.6 | tim10-1 confirm 43.6 | tim10 confirm 31.8
CCOc1cc(/C=C2/N=C(c3ccc4c(c3)OCO4)OC2=O)ccc1OC(C)=O	none (no result: NALP1 yeast inh)
CN(C(=O)CCN1C(=O)c2ccccc2C1=O)c1ccccc1	none (no result: NALP1 yeast inh)
O=c1cc(-c2ccc(C3CCCCC3)cc2)[nH][nH]1	tim23-1 inh 74.0, tim10-1 inh 58.9 | tim10-1 confirm 32.5 | tim23-1 conf inactive
O=C(NCc1nc(-c2ccc(C(F)(F)F)cc2)no1)Nc1cc(Cl)cc(Cl)c1	none (no result: NALP1 yeast inh)
O=C(/C=C1\NC2(CCCC2)Cc2ccccc21)N1CCOCC1	none
O=C(CNc1ccc(Br)cc1)NC(=O)NC1CCCCC1	tim23-1 inh 59, tim10-1 inh 48 (no result: NALP1 yeast inh) | tim10-1 confirm 37 | tim23-1 conf inactive
Cn1cc(CC(=O)NCc2ccc(F)cc2)c2ccccc21	none
O=C1C2C(C(=O)N1/N=C/c1ccc([N+](=O)[O-])o1)C1C=CC2C12CC2 (centres undefined)	tim23-1 inh 63.9, tim10-1 inh 56.5, TIM10 inh 43.5 | tim10-1 confirm 49.8 | tim10 confirm inactive | tim23-1 conf 62.5
O=[N+]([O-])c1ccc(N=Nc2ncc[nH]2)cc1	tim23-1 inh 51.9, tim10-1 inh 44.6, TIM10 inh 44.1 | tim10-1 confirm inactive | tim10 confirm 33.0 | tim23-1 conf inactive

Source: PubChem BioAssay (several laboratories)
